An excerpt weighted towards active compounds, which were near 1.3% of everything screened.
Giardia FBPA inh: qHTS Assay for Inhibitors of Fructose-1,6-bisphosphate Aldolase from Giardia Lamblia; purified Giardia FBPA; Potency, µM (doses to about 59.6 µM), inactives show at the highest dose activity, negative = inhibition, most hits filed as inhibitors; 290,000 tested, 0.71% active; note: nearly all actives have a fitted effect of over 55% in size
Target sequence (A8B2U2 whole entry, looked up): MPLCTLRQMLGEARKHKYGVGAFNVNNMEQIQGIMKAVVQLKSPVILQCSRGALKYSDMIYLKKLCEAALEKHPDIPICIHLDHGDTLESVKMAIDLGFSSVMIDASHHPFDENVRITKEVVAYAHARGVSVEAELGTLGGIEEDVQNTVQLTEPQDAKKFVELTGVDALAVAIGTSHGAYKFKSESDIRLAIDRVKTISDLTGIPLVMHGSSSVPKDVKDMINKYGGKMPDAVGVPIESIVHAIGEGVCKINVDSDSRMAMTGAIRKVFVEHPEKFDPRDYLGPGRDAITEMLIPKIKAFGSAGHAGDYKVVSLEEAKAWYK
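Giardia FBPA (40 nM reagent) was preincubated 10 min at RT with compound (up to 57.5 uM final), then substrate plus GAPDH/TPI/NAD/arsenate coupling system with diaphorase/resazurin was added; resorufin fluorescence (525/598 nm) was read after 20 min.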
AmpC no deterg: qHTS Inhibitors of AmpC Beta-Lactamase (assay without detergent); P00811; AmpC nitrocefin hydrolysis, absorbance 480 nm, 0.0001% Triton; Potency, µM (series often up to 57.1 µM), inactives show top-dose activity change, negative = inhibition, actives largely listed as inhibitors; 330,000 tested, 0.52% active;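 note: plate controls were no compound for no effect and no enzyme for full effect; nearly all actives have a fitted effect of over 20% in size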
Target sequence (P00811 whole entry, looked up): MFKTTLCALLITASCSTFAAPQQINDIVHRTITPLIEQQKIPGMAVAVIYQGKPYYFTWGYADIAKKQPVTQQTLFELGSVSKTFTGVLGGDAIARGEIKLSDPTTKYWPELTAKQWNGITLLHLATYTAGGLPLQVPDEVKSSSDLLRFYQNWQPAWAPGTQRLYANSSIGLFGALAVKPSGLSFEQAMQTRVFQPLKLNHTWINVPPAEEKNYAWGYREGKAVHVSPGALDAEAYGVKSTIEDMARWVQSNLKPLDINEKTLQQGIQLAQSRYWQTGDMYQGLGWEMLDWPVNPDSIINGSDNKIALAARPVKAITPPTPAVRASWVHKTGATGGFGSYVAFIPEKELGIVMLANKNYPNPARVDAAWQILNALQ
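AmpC (5.3 nM in the dispensed reagent) in 20 mM phosphate pH 7.0 with 0.01% (detergent screen) or 0.0001% Triton X-100 was preincubated with compounds for 15 min at room temperature. Nitrocefin was then added from an 800 uM solution, and hydrolysis was followed at 480 nm.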
AMA1 RON2 block: qHTS for Inhibitors of AMA1-RON; Towards Development of Antimalarial Drug Lead: Primary Screen. AlphaScreen AMA1-biotinylated RON2 peptide binding. Potency, µM (series often up to 58.2 µM), for the others: top-dose activity change, negative = inhibition, actives largely listed as inhibitors. 360,000 tested, 0.2% active. AID 720542, 2013;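 note: 0% = vehicle wells and -100% = peptide control; nearly all actives have a fitted effect of over 45% in size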
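AMA1 (3D7) with his tag at 25 nM final met compounds first, then biotinylated RON2 peptide at 25 nM; detection used donor plus acceptor beads, 10 µg/mL apiece, read by AlphaScreen after 30 min at room temperature.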
LmPK inh: qHTS Assay for Inhibitors of Leishmania Mexicana Pyruvate Kinase (LmPK); Q27686; 290,000 tested, 0.37% active; purified LmPK, Kinase-Glo ATP luminescence, 1 h; Potency, µM (series often up to 57.5 µM), without a hit: at the top dose activity change, negative = inhibition, most hits filed as inhibitors
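Purified LmPK (0.1 nM) converted ADP (0.1 mM) to ATP with PEP (0.5 mM) in imidazole buffer pH 7.2 with KCl and MgCl2, 1 h at room temperature. ATP was read by Kinase-Glo luminescence; data normalized to uninhibited and no-enzyme controls.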
AmpC detergent: qHTS Inhibitors of AmpC Beta-Lactamase (assay with detergent) | P00811 | AmpC hydrolysis of nitrocefin, absorbance 480 nm, 0.01% Triton | Potency, µM (highest dose often 114 µM), without a hit: at the top dose activity change, negative = inhibition, usual class: inhibitors | 370,000 tested, 0.041% active | AID 485294, 2010;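 note: 0% = no-compound wells and -100% = no-enzyme wells; nearly all actives have a fitted effect of over 25% in size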
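AmpC (5.3 nM in the dispensed reagent) in 20 mM phosphate pH 7.0 with 0.01% (detergent screen) or 0.0001% Triton X-100 was preincubated with compounds for 15 min at room temperature. Nitrocefin was then added from an 800 uM solution, and hydrolysis was followed at 480 nm.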
* = called active by the depositor; ? = inconclusive; · = no result given; [ ] = dose if it differs, or a comment. Calls come from the whole dose curve; as a rule, active = well fitted curve in the direction sought with a large enough effect; inconclusive = small, poorly fitted or top-dose-only effect, or another doubt; inactive = no such curve, though single readings can be large; an effect the other way counts as inactive or inconclusive. Unless noted, % is set by controls: 0 for no effect and ±100 for the full control effect; potency is the fitted concentration of half-maximal effect.

SMILES	Giardia FBPA inh	AmpC no deterg	AMA1 RON2 block	LmPK inh	AmpC detergent
S=C(NNc1cccc(Cl)c1)NC1CCCCC1	-13%	-33%	6.3µM*	1%	-1%
CCC1CN(S(=O)(=O)c2cc(-c3onc(C)c3C)ccc2C)c2cc(Cl)ccc2O1 (configuration not stated)	·	·	·	·	4%
O=Cc1ccc(O)cc1O	4%	-29%	22%	-11%	-13%
Cn1c(=O)c(Nc2ccc(O)cc2)c2c3c(cccc31)C(=O)c1ccccc1-2	?	-59%	25µM*	-12%	0%
O=C(NCCC1=CCCCC1)c1ccc2c(c1)N(Cc1cccc(Cl)c1)C(=O)c1ccccc1S2=O (configuration not stated)	·	·	·	·	-2%
CC1=NN(c2ccc([N+](=O)[O-])cc2)C(=O)/C1=C\N(C)C	0%	-26%	-4%[2.32 µM]	16µM*	?
CC(=O)Nc1ccc(-c2cc(N)n(-c3ccccc3)n2)cc1	-20%	-16%	-3%	16µM*	3%
COc1ccc(CC(=O)NNC(=S)NC(=O)c2cccnc2)cc1	?	-16%	39%	1%	-2%
N#C/C(=C\c1cccn1S(=O)(=O)c1cccc(C#N)c1)S(=O)(=O)c1ccc(F)cc1	·	·	-24%	·	·
Cc1cccc(/C=N/NC(=O)c2ccc(NC(=O)c3ccc(Cl)cc3)cc2)n1	?	-46%	25%	1%	-12%
CCOC(=O)C1=C(Cc2ccc(Cl)cc2)C(=O)c2ccccc2C1=O	2.5µM*	-45%	?	?	-15%
CCOC(=O)C1=C(C)Nc2ccccc2N=C1NC(=O)C(c1ccccc1)c1ccccc1	3%	28µM*	22%	2%	-4%
c1ccc(-c2nc3ccccc3s2)nc1	-1%	2%	7%	11µM*	-10%
COc1ccc(NS(=O)(=O)c2cccc(-c3n[nH]c(=S)n3Cc3ccccc3)c2)cc1	15%	13µM*	98%	-3%	?
CCN(Cc1ccccc1)C(=O)Cn1cc2c(n1)CCCC2	-4%	4.5µM*	-3%	2%	-15%
Cc1cc2c(cc1C)-c1nnnn1C(N1CCCCC1)C(=O)N2 (configuration not stated)	·	·	2%	·	·
COc1ccc(Oc2nc3ccccc3n(C)c2=O)cc1	-5%	-3%	-4%	4%	?
O=C(Nc1cccc(-c2csc(Nc3cccc(C(F)(F)F)c3)n2)c1)c1ccccc1	-6%	2µM*	-7%	-3%	-1%
COc1ccc(C)cc1NCc1ccc(OC)c(C)c1OC	?	-20%	28µM*	-7%	-7%
CN1OC[C@@H]2CN(S(=O)(=O)c3ccccc3)[C@H](c3ccc(-n4ccnc4)cc3)C[C@@H]21	·	·	-1%	·	·
CN(C)c1ccc(/C=N/NC(=O)c2ccco2)cc1	-5%	-13%	-1%	16µM*	-12%
CCN1C(=O)/C(=C\C=C2/C=CC=CN2CC)SC1=S	?	-16%	1%	?	-12%
C/C(CC(=O)Nc1ccc(Cl)cc1Cl)=N\NC(=O)c1ccco1	-4%	7.9µM*	66%	1%	-12%
c1coc(C2Nc3ccccc3-c3nc4ccccc4n32)c1 (configuration not stated)	-6%	35µM*	56%	-15%	-11%
FC(F)(F)C1=Nc2cccc3cccc(c23)N1	·	8.9µM*	?	·	?
SMILES	Giardia FBPA inh	AmpC no deterg	AMA1 RON2 block	LmPK inh	AmpC detergent
O=C(O)c1ccc2c(c1)C(=O)N(c1ccc(Cl)cn1)C2=O	14%	0.63µM*	-1%	-4%	?
Oc1cccc(C=NCc2ccccc2)c1O	7.1µM*	-32%	-15%	-23%	-13%
Cc1ccc(NC(=S)NCc2ccc(F)cc2)cc1	·	·	5%	·	·
CCCCN(C(=O)C1CCCC1)c1c(N)n(CC(C)C)c(=O)[nH]c1=O	·	-19%	14%	·	-1%
COc1ccccc1NC(=O)Cn1ncc2c1-c1ccccc1OC2	3%	6.3µM*	0%	3%	-14%
Cc1ccccc1-n1c(-c2ccco2)n[nH]c1=S	-22%	-10%	49%	?	-7%
CNCCc1c[nH]c2ccc(O)cc12	2µM*	·	?	·	·
Oc1ccc(Nc2nc(-c3ccc(Cl)cc3)nc3ccccc23)cc1	·	·	·	·	0%
O=C(O)c1cc(O)c2c(c1)[C@@H]([C@H]1c3cc(C(=O)O)cc(O)c3C(=O)c3c(O[C@@H]4O[C@H](CO)[C@@H](O)[C@H](O)[C@H]4O)cccc31)c1cccc(OC3O[C@H](CO)[C@@H](O)[C@H](O)[C@H]3O)c1C2=O (some centres not stated)	·	1.4µM*	?	·	?
Cc1cccc(-n2c(-c3ccco3)n[nH]c2=S)c1	-4%	-21%	43%	18µM*	?
O=S(=O)(NCCn1ccc2ccccc21)c1ccccc1	-7%	25µM*	-2%	-2%	-14%
O=c1cc(N2CCc3ccccc3C2)[nH]c(=O)n1-c1ccccc1Cl	-6%	10µM*	-2%	3%	-1%
CCOc1cc(N2CCOCC2)c(OCC)cc1NC(C)C(=O)N1CCN(CC)CC1 (configuration not stated)	5µM*	-21%	-16%	-7%	-5%
CC(C)N1CCC2(CC1)N=C(c1ccc3c(c1)OCO3)CC(c1cc(Cl)ccc1O)N2 (configuration not stated)	2%	18µM*	-12%	-3%	-5%
COc1ccc(-c2cc(C(=O)NCC(c3ccco3)N(C)C)c3ccccc3n2)cc1OC (configuration not stated)	·	?	1%	·	?
Cc1nc2sc(-c3ccccc3)cc2c(=O)n1N	2%	-6%	38%	7.1µM*	3%
C[C@@H]1CN([C@H](C)CO)C(=O)c2cc(Br)cnc2O[C@@H]1CN(C)C(=O)C1CCOCC1	·	·	8%	·	·
O=C(Cc1coc2cc3c(cc12)CCC3)OCc1cc(=O)n2c(n1)sc1ccccc12	3%	32µM*	-19%	6%	-1%
CCOC(=O)c1nn(-c2ccccc2)cc1O	-8%	-12%	3%	-6%	-8%
CC(NC(=O)CCN1C(=O)c2ccccc2C1=O)c1ccccc1 (configuration not stated)	1%	-2%	-1%	0%	1%
N/C(=N\OC(=O)c1ccc([N+](=O)[O-])cc1Cl)c1ccccn1	21%	-7%	66%	18µM*	-14%
CCOc1ccc(NC(=O)c2nn(C)cc2Br)cc1	-1%	-9%	5%	32µM*	?
COc1ccc(Nc2ncnc3nc[nH]c23)cc1OC	-12%	13µM*	1%	-4%	?
O=C(c1ccco1)N1CCN=C1SCc1cccc(F)c1	4%	-20%	14%	-3%	4%
CN(C(=O)c1ccco1)c1nc2c(s1)CCCC2	-1%	-5%	-4%	25µM*	-4%
